In all, about 5,500 compounds went through this assay and about 2,000 (36%) were called active. Inconclusive results (about 18%) are left out. This is one part of the list. Values without a mark were called inactive. No stated cut-off is given here; in the data, active means normalized growth mostly below about 0.91 (no sharp cut-off); inconclusive means no clear call, values can overlap the other calls; inactive means mostly above about 0.92.
Assay: chemical genetic growth profiling, strain panel (AID 1159580);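 further: tested at 20 µM; growth read once vehicle control cultures reached saturation at 30 °C; 1 = growth at the plate median or of vehicle wells; lower values mean less growth of the strain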
Conditions: S. cerevisiae deletion strains, growth OD
[1] = locus YAL013W, strain DEP1, active compounds read low
[2] = locus YBR229C, strain ROT2, active compounds read low
[3] = locus YCL061C, strain MRC1, active compounds read low
[4] = locus YDL101C, strain DUN1, active compounds read low
[5] = locus YDR150W, strain NUM1, active compounds read low
[6] = locus YEL061C, strain CIN8, active compounds read low
[7] = locus YGR078C, strain PAC10, active compounds read low
[8] = locus YHR030C, strain SLT2, active compounds read low
[9] = locus YHR087W, strain rtc3, active compounds read low
[10] = locus YJL187C, strain SWE1, active compounds read low
[11] = locus YJR043C, strain POL32, active compounds read low
[12] = locus YJR075W, strain HOC1, active compounds read low
[13] = locus YKL190W, strain CNB1, active compounds read low
[14] = locus YLR039C, strain RIC1, active compounds read low
[15] = locus YLR058C, strain SHM2 (second series), active compounds read low
[16] = locus YLR085C, strain ARP6, active compounds read low
[17] = locus YLR262C, strain YPT6, active compounds read low
[18] = locus YML094W, strain GIM5, active compounds read low
[19] = locus YMR219W, strain ESC1, active compounds read low
[20] = locus YMR263W, strain SAP30, active compounds read low
[21] = locus YNL153C, strain GIM3, active compounds read low
[22] = locus YNL298W, strain CLA4 (second series), active compounds read low
[23] = locus YNL322C, strain KRE1, active compounds read low
[24] = locus YNR030W, strain Alg12, active compounds read low
[25] = locus YOL006C, strain TOP1, active compounds read low
[26] = locus YPL055C, strain LGE1, active compounds read low
[27] = locus YPL241C, strain CIN2, active compounds read low
[28] = locus YPR135W, strain CTF4, active compounds read low
[29] = locus YDL134C, strain PPH21, active compounds read low
[30] = locus YGR229C, strain SMI1, active compounds read low

For `O=C1OC2COC(=O)C2C=C1NC(=O)c1ccc(Cl)cc1` (configuration not stated), which normalized growth [1] is on record?
Its normalized growth is 0.914 (active).

What about the normalized growth [2] of the same compound?
The normalized growth was 0.372 (active).

And the normalized growth [3]?
The normalized growth was 0.125 (active).

And the normalized growth [4]?
The normalized growth was 0.154 (active).

And the normalized growth [5]?
The normalized growth was 0.939.

What about the normalized growth [6] of the same compound?
The normalized growth was 0.882 (active).

What about the normalized growth [7] of the same compound?
The normalized growth was 0.438 (active).

And the normalized growth [8]?
Its normalized growth is 0.38 (active).

What about the normalized growth [9] of the same compound?
Its normalized growth is 0.225 (active).

And the normalized growth [10]?
The normalized growth was 0.381 (active).

And the normalized growth [11]?
The normalized growth was 0.793 (active).

What about the normalized growth [12] of the same compound?
The normalized growth was 0.0733 (active).

And the normalized growth [13]?
Its normalized growth is 0.913 (active).

And the normalized growth [14]?
The normalized growth was 0.422 (active).

And the normalized growth [15]?
Its normalized growth is 0.506 (active).

And the normalized growth [16]?
Its normalized growth is 0.836.

And the normalized growth [17]?
Its normalized growth is 0.436 (active).

What about the normalized growth [18] of the same compound?
Its normalized growth is 0.82 (active).

What about the normalized growth [19] of the same compound?
Its normalized growth is 0.143 (active).

What about the normalized growth [20] of the same compound?
Its normalized growth is 0.921.

And the normalized growth (locus YMR307W, strain GAS1, active compounds read low)?
The normalized growth was 0.786.

And the normalized growth [21]?
The normalized growth was 0.329 (active).

What about the normalized growth [22] of the same compound?
Its normalized growth is 0.698 (active).

What about the normalized growth [23] of the same compound?
The normalized growth was 0.967.

And the normalized growth [24]?
Its normalized growth is 0.978.

And the normalized growth [25]?
Its normalized growth is 0.72 (active).

And the normalized growth [26]?
Its normalized growth is 0.942.

And the normalized growth [27]?
Its normalized growth is 0.975.

And the normalized growth [28]?
Its normalized growth is 0.627 (active).

Which normalized growth [1] does the source give for `Clc1cc(Cl)c(Cl)c(-n2cccc2)c1Cl` here?
The normalized growth was 0.855 (active).

And the normalized growth [2]?
Its normalized growth is 0.914 (active).

And the normalized growth [4]?
The normalized growth was 0.893 (active).

What about the normalized growth [29] of the same compound?
The normalized growth was 0.826 (active).

What about the normalized growth [5] of the same compound?
Its normalized growth is 0.863.

What about the normalized growth [6] of the same compound?
The normalized growth was 0.763 (active).

And the normalized growth [7]?
Its normalized growth is 0.813 (active).

And the normalized growth [30]?
Its normalized growth is 0.752 (active).

And the normalized growth [8]?
The normalized growth was 0.178 (active).

And the normalized growth [9]?
Its normalized growth is 0.8 (active).

And the normalized growth [11]?
The normalized growth was 0.887 (active).

What about the normalized growth [12] of the same compound?
The normalized growth was 0.707 (active).

And the normalized growth [13]?
Its normalized growth is 0.622 (active).

What about the normalized growth [14] of the same compound?
The normalized growth was 0.304 (active).

And the normalized growth [15]?
The normalized growth was 0.938.

What about the normalized growth [16] of the same compound?
The normalized growth was 0.41 (active).

What about the normalized growth [17] of the same compound?
Its normalized growth is 0.216 (active).

What about the normalized growth [18] of the same compound?
The normalized growth was 0.691 (active).

And the normalized growth [19]?
The normalized growth was 0.952.

What about the normalized growth [20] of the same compound?
The normalized growth was 0.916.

And the normalized growth [21]?
The normalized growth was 0.933.

What about the normalized growth [22] of the same compound?
Its normalized growth is 0.641 (active).

And the normalized growth [23]?
Its normalized growth is 0.956.

And the normalized growth [24]?
Its normalized growth is 0.631 (active).

What about the normalized growth [25] of the same compound?
Its normalized growth is 0.395 (active).

What about the normalized growth [26] of the same compound?
Its normalized growth is 0.785 (active).

And the normalized growth [27]?
The normalized growth was 0.701 (active).

And the normalized growth [28]?
The normalized growth was 0.543 (active).

Which results are given for `Clc1cc(Cl)cc(-n2cccc2)c1`?
normalized growth [1]: 1.02; normalized growth [2]: 0.995; normalized growth [3]: 1.03; normalized growth [4]: 1.01; normalized growth [29]: 0.969; normalized growth [5]: 1.04; normalized growth [6]: 0.963; normalized growth [7]: 1; normalized growth [30]: 0.98; normalized growth [8]: 0.975; normalized growth [9]: 0.989; normalized growth [10]: 1; normalized growth [11]: 1.02; normalized growth [12]: 0.981; normalized growth [13]: 0.988; normalized growth [14]: 1.04; normalized growth [15]: 0.994; normalized growth [16]: 0.949; normalized growth [17]: 1.05; normalized growth [18]: 0.991; normalized growth [19]: 0.997; normalized growth [20]: 1.01; normalized growth [21]: 1.01; normalized growth [22]: 0.951; normalized growth [23]: 1; normalized growth [24]: 0.98; normalized growth [25]: 0.977; normalized growth [26]: 0.981; normalized growth [27]: 0.987; normalized growth [28]: 0.917
